# Article PMC12820563, “FoxP3 forms a head-to-head dimer in vivo and stabilizes its multimerization on adjacent microsatellites”
# The full ranking holds about 16,000 sequences; the median of “rpm ratio (pull-down/input)” is about 0.94, and the highest 2% start at about 1.7. The list comes from a sample in which the highest values are over-represented; it also holds similar and randomly drawn sequences.
# Target: T1, MBP-FoxP1dN (Mus musculus, UniProt P58462 326-579)
# T1 sequence: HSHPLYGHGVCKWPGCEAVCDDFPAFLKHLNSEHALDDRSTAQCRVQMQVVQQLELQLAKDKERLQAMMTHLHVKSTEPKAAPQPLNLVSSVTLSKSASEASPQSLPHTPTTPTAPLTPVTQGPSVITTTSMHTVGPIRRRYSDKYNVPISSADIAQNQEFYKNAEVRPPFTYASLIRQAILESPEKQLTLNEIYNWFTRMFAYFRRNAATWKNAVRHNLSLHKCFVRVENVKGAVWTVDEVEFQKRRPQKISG
# Test: PD-seq (MBP pull-down with sequencing); 20 mM Tris-HCl pH 7.5, 100 mM NaCl, 1.5 mM MgCl2, 0.4 uM protein, 0.1 uM dsDNA library, 30 min, room temperature, amylose pull-down; high values mean tight binding
# Settings: protein: recombinant; tags: His6-MBP; chain copies: 2; dsDNA, one strand shown
# Outline: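 Binding is given as reads-per-million enrichment, pull-down over input, with replicates pooled. The bait was an N-terminus-lacking mouse FoxP3 or FoxP1 fragment with a His6-MBP tag, expressed in E. coli and used at 0.4 µM with 0.1 µM Klenow-filled degenerate double-stranded DNA library for 30 min at room temperature in Tris pH 7.5 buffer with NaCl and MgCl2. Amylose resin pull-down with three washes was followed by proteinase K release, PCR barcoding and Illumina sequencing.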
row,Sequence,binding signal
1,GATGATTGTTCTCCCAGCTGATGAATTACCATTTTCGAGTAAACAAATTTTCCTAATCTTTCTGTTCAAGCGCCATCTAC,1.18 RPM ratio (pull-down/input)
2,GATGATTGTTCTCCCAGCTGATGAATTCATACATTCGAGTAAACAAATTTTCCTAATCTTTCTGTTCAAGCGCCATCTAC,1.01 RPM ratio (pull-down/input)
3,GATGATTGTTCTCCCAGCTGATGAATTTGTTTATTCGAGTAAACAAATTTTCCTAATCTTTCTGTTCAAGCGCCATCTAC,2.89 RPM ratio (pull-down/input)
4,GATGATTGTTCTCCCAGCTGATGAATTAATGCGCTCGAGTAAACAAATTTTCCTAATCTTTCTGTTCAAGCGCCATCTAC,1.26 RPM ratio (pull-down/input)
5,GATGATTGTTCTCCCAGCTGATGAATTTGTTGCTTCGAGTAAACAAATTTTCCTAATCTTTCTGTTCAAGCGCCATCTAC,1.54 RPM ratio (pull-down/input)
6,GATGATTGTTCTCCCAGCTGATGAATTCGTATTTTCGAGTAAACAAATTTTCCTAATCTTTCTGTTCAAGCGCCATCTAC,1.67 RPM ratio (pull-down/input)
7,GATGATTGTTCTCCCAGCTGATGAATTCCAGGCTTCGAGTAAACAAATTTTCCTAATCTTTCTGTTCAAGCGCCATCTAC,0.758 RPM ratio (pull-down/input)
8,GATGATTGTTCTCCCAGCTGATGAATTAAAGCGCTCGAGTAAACAAATTTTCCTAATCTTTCTGTTCAAGCGCCATCTAC,0.953 RPM ratio (pull-down/input)
9,GATGATTGTTCTCCCAGCTGATGAATTTGAAATCTCGAGTAAACAAATTTTCCTAATCTTTCTGTTCAAGCGCCATCTAC,0.737 RPM ratio (pull-down/input)
10,GATGATTGTTCTCCCAGCTGATGAATTCTTTGTCTCGAGTAAACAAATTTTCCTAATCTTTCTGTTCAAGCGCCATCTAC,0.931 RPM ratio (pull-down/input)
11,GATGATTGTTCTCCCAGCTGATGAATTGTGTTTATCGAGTAAACAAATTTTCCTAATCTTTCTGTTCAAGCGCCATCTAC,2.92 RPM ratio (pull-down/input)
12,GATGATTGTTCTCCCAGCTGATGAATTTGTACTATCGAGTAAACAAATTTTCCTAATCTTTCTGTTCAAGCGCCATCTAC,1.22 RPM ratio (pull-down/input)
13,GATGATTGTTCTCCCAGCTGATGAATTGACAGGATCGAGTAAACAAATTTTCCTAATCTTTCTGTTCAAGCGCCATCTAC,1.1 RPM ratio (pull-down/input)
14,GATGATTGTTCTCCCAGCTGATGAATTTTATCTGTCGAGTAAACAAATTTTCCTAATCTTTCTGTTCAAGCGCCATCTAC,0.918 RPM ratio (pull-down/input)
15,GATGATTGTTCTCCCAGCTGATGAATTTGTTTAGTCGAGTAAACAAATTTTCCTAATCTTTCTGTTCAAGCGCCATCTAC,2.24 RPM ratio (pull-down/input)
16,GATGATTGTTCTCCCAGCTGATGAATTCTTATTATCGAGTAAACAAATTTTCCTAATCTTTCTGTTCAAGCGCCATCTAC,1.6 RPM ratio (pull-down/input)

row,Sequence,binding signal
1,GATGATTGTTCTCCCAGCTGATGAATTCGAGTGGTCGAGTAAACAAATTTTCCTAATCTTTCTGTTCAAGCGCCATCTAC,0.752 RPM ratio (pull-down/input)
2,GATGATTGTTCTCCCAGCTGATGAATTGATTATTTCGAGTAAACAAATTTTCCTAATCTTTCTGTTCAAGCGCCATCTAC,1.39 RPM ratio (pull-down/input)
3,GATGATTGTTCTCCCAGCTGATGAATTACCGCGATCGAGTAAACAAATTTTCCTAATCTTTCTGTTCAAGCGCCATCTAC,0.929 RPM ratio (pull-down/input)
4,GATGATTGTTCTCCCAGCTGATGAATTACGTAGTTCGAGTAAACAAATTTTCCTAATCTTTCTGTTCAAGCGCCATCTAC,1.02 RPM ratio (pull-down/input)
5,GATGATTGTTCTCCCAGCTGATGAATTCATGTTTTCGAGTAAACAAATTTTCCTAATCTTTCTGTTCAAGCGCCATCTAC,2.2 RPM ratio (pull-down/input)
6,GATGATTGTTCTCCCAGCTGATGAATTCACCTACTCGAGTAAACAAATTTTCCTAATCTTTCTGTTCAAGCGCCATCTAC,0.921 RPM ratio (pull-down/input)
7,GATGATTGTTCTCCCAGCTGATGAATTTGTGTGTTCGAGTAAACAAATTTTCCTAATCTTTCTGTTCAAGCGCCATCTAC,1.59 RPM ratio (pull-down/input)
8,GATGATTGTTCTCCCAGCTGATGAATTCCTATTTTCGAGTAAACAAATTTTCCTAATCTTTCTGTTCAAGCGCCATCTAC,1.86 RPM ratio (pull-down/input)
9,GATGATTGTTCTCCCAGCTGATGAATTCCGTACCTCGAGTAAACAAATTTTCCTAATCTTTCTGTTCAAGCGCCATCTAC,0.829 RPM ratio (pull-down/input)
10,GATGATTGTTCTCCCAGCTGATGAATTATGTTCATCGAGTAAACAAATTTTCCTAATCTTTCTGTTCAAGCGCCATCTAC,1.04 RPM ratio (pull-down/input)
11,GATGATTGTTCTCCCAGCTGATGAATTCATATTTTCGAGTAAACAAATTTTCCTAATCTTTCTGTTCAAGCGCCATCTAC,1.74 RPM ratio (pull-down/input)
12,GATGATTGTTCTCCCAGCTGATGAATTTCCCACTTCGAGTAAACAAATTTTCCTAATCTTTCTGTTCAAGCGCCATCTAC,0.889 RPM ratio (pull-down/input)
13,GATGATTGTTCTCCCAGCTGATGAATTGTCTCCATCGAGTAAACAAATTTTCCTAATCTTTCTGTTCAAGCGCCATCTAC,1.11 RPM ratio (pull-down/input)
14,GATGATTGTTCTCCCAGCTGATGAATTTCCTGTTTCGAGTAAACAAATTTTCCTAATCTTTCTGTTCAAGCGCCATCTAC,0.949 RPM ratio (pull-down/input)
15,GATGATTGTTCTCCCAGCTGATGAATTCGGACCCTCGAGTAAACAAATTTTCCTAATCTTTCTGTTCAAGCGCCATCTAC,0.79 RPM ratio (pull-down/input)
